# Measurements: PubChem BioAssay (NCI)
# Compounds without any hit were thinned out: in the full panel of roughly 83,000, 20% have a hit.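 Step 1: grow cells in 96-well plates. Step 2: add test compound at a single concentration. Step 3: incubate 48 h. Step 4: record percent growth.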 Active and inactive are the calls of the source. Rule for the calls: active = growth percent below 10; inactive = the rest.
# System: NCI-H522 lung
# Test: NCI-60 one-dose screen, 48 h (100 = growth as untreated, 0 = no growth, -100 = all killed)
# Details: 10 µM unless noted
row,SMILES,growth
1,NC(=O)CC1C=CCC1 (stereo not drawn),97.9% (inactive)
2,CC(=O)Nc1ccc(C=Nc2ccc3ccccc3c2)cc1,13.5% (inactive)
3,O=[N+]([O-])c1ccc(O)c(-c2nc3ccccc3s2)c1,58.6% (inactive)
4,CCOC(=O)c1nn(C2CCCCO2)c2ccc(NC(=O)Cn3nnc4ccccc43)cc12 (stereo not drawn),102% (inactive)
5,COC(=O)c1cc2c(=O)[nH]cc3c2c(n1)CCC3,102% (inactive)
6,CCCCCn1c(C)cc(/C=C\c2ccc3cc(C)ccc3[n+]2C)c1C,-36.7% (active)
7,O=c1[nH]c2cc(Cl)c(Cl)cc2n2cc3ncccc3c12,43.8% (inactive)
8,c1nc(N2CCOCC2)c2[nH]ccc2n1,102% (inactive)
9,CCCC[C@@H](C=O)NC(=O)[C@H](CC(C)C)NC(=O)[C@H](CC(C)C)NC(=O)OCc1ccccc1,-0.189% (active)
10,CNC(=O)c1cc(Oc2ccc3nc(NC(=O)c4ccc5ncccc5c4)sc3c2)ccn1,54.3% (inactive)
11,CC(C)(C)OC(=O)N1C=C/C(=C\Cn2cc(-c3ccccc3)nn2)CC1,74.6% (inactive)
12,CC[C@@H]1NC(=O)[C@@H]2CCCCN2C(=O)[C@@H]2CCCN2C(=O)[C@@H](NC(=O)[C@H](Cc2cc(F)cc(F)c2)NC(=O)Nc2ccc(C3CC3)cc2F)[C@H](C)OC(=O)[C@@H]2C[C@@H](C)CN2C1=O,19.9% (inactive)
13,CCCSc1nc(N)nc2nc[nH]c12,88.4% (inactive)
14,O=C(Nc1ccc(F)cc1)c1ccccc1,101% (inactive)
15,COc1ccc(-c2ccc(NNC(=O)c3ccc(F)cc3)nn2)cc1OC,72.8% (inactive)
16,COc1ccc(C(=O)CSc2nnc(-c3cc(-c4ccccc4)nc4ccccc34)o2)cc1,102% (inactive)
17,O=C(O)c1cc([N+](=O)[O-])ccc1Br,97.3% (inactive)
18,O=C(Nc1ccc(Oc2ccc(F)cc2)c(Cl)c1)c1cccnn1,61.8% (inactive)
19,Cc1cc(-c2ccc(N=Nc3c(S(=O)(=O)O)cc4cc(S(=O)(=O)O)cc(N)c4c3O)c(C)c2)ccc1N=Nc1cc(S(=O)(=O)O)c2ccccc2c1O,101% (inactive)

row,SMILES,growth
1,COc1cc2c(cc1OCCCN1CCN(CCCOc3cc4c(cc3OC)C(=O)N3C[C@H](F)C[C@H]3C=N4)CC1)N=C[C@@H]1C[C@@H](F)CN1C2=O,-48.8% (active)
2,Cc1nc(Cl)cc(N(c2cc(Cl)nc(C)n2)c2ncc(C(=O)Nc3c(C)cccc3Cl)s2)n1,53.7% (inactive)
3,Cn1cc(-c2noc(-c3cn(C)c4ncc(Br)cc34)n2)c2cc(Cl)ccc21,63.1% (inactive)
4,C=C(C)[C@@H]1CC[C@]2(C(N)=O)CC[C@]3(C)[C@H](CC[C@@H]4[C@@]5(C)C/C(=C/c6cccnc6)[C@H](O)C(C)(C)[C@@H]5CC[C@]43C)[C@@H]12,8.63% [100 µM] (active)
5,Nc1nc(Nc2ccccc2)c2ncn(Cc3ccc4c(c3)OCO4)c2n1,43.8% (inactive)
6,C[n+]1c2ccccc2nc2c(N)cc(N)cc21,52.2% (inactive)
7,CCOC(=O)c1cc(C(=O)c2ccc(OC)c(OC)c2)n2ccc(-c3ccccn3)cc12,-3.85% (active)
8,O=C(NNc1ccc(-c2ccccc2)nn1)c1ccccc1,97.8% (inactive)
9,CCOC(=O)c1nc2c3ccccc3ccn2c1C(=O)OC,90.6% (inactive)
10,c1cc2ccc3cc2cc1CNCCN1CCNCc2ccc4ccc(cc4c2)CNCCN(CCNC3)CCNCc2ccc3ccc(cc3c2)CNCC1,0.768% (active)
11,Cn1cc(-c2nnc(-c3cn(C)c4ncc(Br)cc34)s2)c2cc(Br)ccc21,94.2% (inactive)
12,O=C1/C(=C/c2cccc(OCc3ccccc3)c2)Oc2cc(OCCN3CCCCC3)ccc21,106% (inactive)
13,CN(Cc1cccc(C(F)(F)F)c1)C(=O)[C@@H](CC(=O)N1CCC(N2CCCCC2)CC1)N1C(=O)[C@@H](N2C(=O)OC[C@@H]2c2ccccc2)[C@H]1/C=C/c1ccccc1,96.1% (inactive)
14,Cc1cc(NN=C(c2ccc(O)cc2)c2ccc(O)cc2)c([N+](=O)[O-])cc1[N+](=O)[O-],15.4% (inactive)
15,CCOC(=O)CCC[P+](c1ccccc1)(c1ccccc1)c1ccccc1,63.1% (inactive)
16,CCN(CC)c1ccc(/C=C/c2ccc3cc(C)ccc3[n+]2CC)cc1,-27.7% (active)
17,O=C(N/N=C/c1ccc([N+](=O)[O-])cc1)c1ccc(Br)o1,88.5% (inactive)
18,CC(C)C1=NOC(=O)C1=Cc1cn(-c2ccccc2)nc1-c1ccc(Br)cc1,86% (inactive)
19,COc1ncnc2c(-c3ccccc3)cn(COCc3ccccc3)c12,36.2% (inactive)
